Our source for the binding signal values is article PMC7862700, “An all-to-all approach to the identification of sequence-specific readers for epigenetic DNA modifications on cytosine”.

Experiment in all cases: DAPPL (digital affinity profiling via proximity ligation, sequencing); 10 mM Tris-HCl pH 7.5, 50 mM NaCl, 1 mM DTT, 4% glycerol, room temperature, 30 min; GST-TFs on glutathione beads, 16-mer random dsDNA library, 0.1% formaldehyde crosslink after washing; high values mean tight binding
Assay [1] has as its target T1, FEV (Homo sapiens, UniProt Q99581 1-238).
T1 sequence: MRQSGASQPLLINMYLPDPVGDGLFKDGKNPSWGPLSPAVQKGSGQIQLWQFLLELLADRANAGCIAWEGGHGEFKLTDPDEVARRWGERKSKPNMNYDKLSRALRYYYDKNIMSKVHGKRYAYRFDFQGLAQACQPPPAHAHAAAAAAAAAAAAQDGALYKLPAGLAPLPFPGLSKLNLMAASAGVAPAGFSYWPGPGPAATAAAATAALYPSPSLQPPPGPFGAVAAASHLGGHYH
To be noted: protein: recombinant; tags: N-terminal GST; dsDNA, one strand shown. In short, it runs like this:
(§1)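 Human transcription factors were made in yeast as GST fusions, captured on glutathione beads and barcoded with DNA. With a tag-only sample included, the pool was incubated with 200 nmole of a random double-stranded 16-mer DNA library in Tris/NaCl/DTT/glycerol buffer at room temperature for 30 min, then crosslinked with 0.1% formaldehyde after washing, ligated by proximity, amplified and sequenced. For binding signal, each hexamer's read frequency for a factor is divided by its frequency for the tag-only sample.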

Assay [2] has as its target ETV5 (Homo sapiens, UniProt P41161 1-510). To be noted: protein: recombinant; tags: N-terminal GST; dsDNA, one strand shown. An outline of the steps: as §1
The target in assay [3] is HSF1 (Homo sapiens, UniProt Q00613 1-529). The following applies: protein: recombinant; tags: N-terminal GST; chain copies: 3; dsDNA, one strand shown. In short, it runs like this: as §1
Assay [4] has as its target T2, SPIC (Homo sapiens, UniProt Q8N5J4 1-248).
T2 sequence: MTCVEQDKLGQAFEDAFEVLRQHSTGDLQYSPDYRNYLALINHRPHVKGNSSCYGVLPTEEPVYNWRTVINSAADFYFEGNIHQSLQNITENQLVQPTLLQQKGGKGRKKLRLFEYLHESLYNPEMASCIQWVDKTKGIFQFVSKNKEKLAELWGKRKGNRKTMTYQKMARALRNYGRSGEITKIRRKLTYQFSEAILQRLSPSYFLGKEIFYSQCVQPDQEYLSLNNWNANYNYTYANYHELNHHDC
To be noted: protein: recombinant; tags: N-terminal GST; dsDNA, one strand shown. An outline of the steps:
as §1

For assay [5], the target named is ELF4 (Homo sapiens, UniProt Q99607 1-663). The following applies: protein: recombinant; tags: N-terminal GST; dsDNA, one strand shown. In short, it runs like this:
as §1

Assay [6] deals with T3, ELK4 (Homo sapiens, UniProt P28324-2 1-405).
T3 sequence: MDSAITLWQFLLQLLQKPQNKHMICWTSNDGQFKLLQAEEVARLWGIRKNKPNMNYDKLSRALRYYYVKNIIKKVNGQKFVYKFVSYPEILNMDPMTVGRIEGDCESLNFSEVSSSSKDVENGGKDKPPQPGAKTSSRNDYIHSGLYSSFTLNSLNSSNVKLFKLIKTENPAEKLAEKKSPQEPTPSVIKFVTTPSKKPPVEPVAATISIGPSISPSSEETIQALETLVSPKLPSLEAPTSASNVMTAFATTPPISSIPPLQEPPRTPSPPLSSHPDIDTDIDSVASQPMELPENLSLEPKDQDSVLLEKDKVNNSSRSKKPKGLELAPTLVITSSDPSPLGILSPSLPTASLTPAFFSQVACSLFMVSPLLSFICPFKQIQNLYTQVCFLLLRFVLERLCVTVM
To be noted: protein: recombinant; tags: N-terminal GST; dsDNA, one strand shown. An outline of the steps: as §1

In assay [7] the target is T4, ETV2 (Homo sapiens, UniProt O00321 1-342).
T4 sequence: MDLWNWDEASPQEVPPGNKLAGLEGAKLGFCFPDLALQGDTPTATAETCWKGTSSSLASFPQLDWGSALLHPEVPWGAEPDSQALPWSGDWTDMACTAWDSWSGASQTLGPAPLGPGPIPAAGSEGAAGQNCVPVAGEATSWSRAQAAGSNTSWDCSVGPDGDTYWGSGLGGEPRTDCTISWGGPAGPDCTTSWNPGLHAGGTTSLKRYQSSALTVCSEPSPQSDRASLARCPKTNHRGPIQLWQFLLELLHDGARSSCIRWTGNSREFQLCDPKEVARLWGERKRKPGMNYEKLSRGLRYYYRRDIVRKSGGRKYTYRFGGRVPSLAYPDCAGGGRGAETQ
To be noted: protein: recombinant; tags: N-terminal GST; dsDNA, one strand shown. In short, it runs like this: as §1

For assay [8], the target named is T5, ELF3 (Homo sapiens, UniProt P78545 1-371).
T5 sequence: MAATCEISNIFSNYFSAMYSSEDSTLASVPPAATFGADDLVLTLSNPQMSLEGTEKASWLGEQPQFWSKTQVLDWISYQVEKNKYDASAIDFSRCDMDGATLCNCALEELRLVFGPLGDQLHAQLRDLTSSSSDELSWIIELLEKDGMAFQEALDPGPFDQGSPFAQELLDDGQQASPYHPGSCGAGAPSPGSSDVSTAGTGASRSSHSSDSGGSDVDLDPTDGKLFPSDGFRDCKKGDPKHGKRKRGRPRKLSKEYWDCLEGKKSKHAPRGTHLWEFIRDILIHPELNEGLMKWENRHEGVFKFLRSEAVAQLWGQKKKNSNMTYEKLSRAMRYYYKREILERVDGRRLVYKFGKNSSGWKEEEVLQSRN
The following applies: protein: recombinant; tags: N-terminal GST; dsDNA, one strand shown. In short, it runs like this: as §1

In assay [9] the target is CRX (Homo sapiens, UniProt O43186 1-299). To be noted: protein: recombinant; tags: N-terminal GST; dsDNA, one strand shown. An outline of the steps: as §1
In assay [10] the target is ETV1 (Homo sapiens, UniProt P50549 1-477). The following applies: protein: recombinant; tags: N-terminal GST; dsDNA, one strand shown. In short, it runs like this: as §1
For assay [11], the target named is T6, ERF (Homo sapiens, UniProt P50548 1-548).
T6 sequence: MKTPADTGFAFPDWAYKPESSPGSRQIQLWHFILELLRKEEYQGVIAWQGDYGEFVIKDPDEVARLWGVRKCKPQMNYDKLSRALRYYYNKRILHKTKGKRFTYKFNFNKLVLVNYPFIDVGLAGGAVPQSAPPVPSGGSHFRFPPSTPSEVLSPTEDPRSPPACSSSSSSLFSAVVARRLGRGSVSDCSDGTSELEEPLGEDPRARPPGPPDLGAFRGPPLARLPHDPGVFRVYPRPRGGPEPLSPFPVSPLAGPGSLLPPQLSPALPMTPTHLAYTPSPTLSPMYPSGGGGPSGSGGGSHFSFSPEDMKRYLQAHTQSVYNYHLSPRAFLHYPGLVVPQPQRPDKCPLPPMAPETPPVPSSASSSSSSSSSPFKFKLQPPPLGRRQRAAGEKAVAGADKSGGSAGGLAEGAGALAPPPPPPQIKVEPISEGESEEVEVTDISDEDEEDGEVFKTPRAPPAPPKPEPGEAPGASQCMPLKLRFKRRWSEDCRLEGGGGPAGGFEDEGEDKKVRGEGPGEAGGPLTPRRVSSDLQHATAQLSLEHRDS
To be noted: protein: recombinant; tags: N-terminal GST; dsDNA, one strand shown. An outline of the steps:
as §1

Assay [12] deals with T7, ETV3L (Homo sapiens, UniProt Q6ZN32 1-361).
T7 sequence: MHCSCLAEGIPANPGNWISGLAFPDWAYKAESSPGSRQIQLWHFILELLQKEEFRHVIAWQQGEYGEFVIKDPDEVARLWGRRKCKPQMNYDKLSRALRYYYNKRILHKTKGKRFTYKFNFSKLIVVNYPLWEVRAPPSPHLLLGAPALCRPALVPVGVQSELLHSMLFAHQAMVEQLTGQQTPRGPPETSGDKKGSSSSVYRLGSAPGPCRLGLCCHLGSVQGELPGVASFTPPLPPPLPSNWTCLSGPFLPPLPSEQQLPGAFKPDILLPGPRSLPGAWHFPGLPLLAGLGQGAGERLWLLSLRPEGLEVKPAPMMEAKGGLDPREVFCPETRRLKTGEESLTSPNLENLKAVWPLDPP
The following applies: protein: recombinant; tags: N-terminal GST; dsDNA, one strand shown. In short, it runs like this: as §1

Assay [13] deals with T8, ETS2 (Homo sapiens, UniProt P15036 1-469).
T8 sequence: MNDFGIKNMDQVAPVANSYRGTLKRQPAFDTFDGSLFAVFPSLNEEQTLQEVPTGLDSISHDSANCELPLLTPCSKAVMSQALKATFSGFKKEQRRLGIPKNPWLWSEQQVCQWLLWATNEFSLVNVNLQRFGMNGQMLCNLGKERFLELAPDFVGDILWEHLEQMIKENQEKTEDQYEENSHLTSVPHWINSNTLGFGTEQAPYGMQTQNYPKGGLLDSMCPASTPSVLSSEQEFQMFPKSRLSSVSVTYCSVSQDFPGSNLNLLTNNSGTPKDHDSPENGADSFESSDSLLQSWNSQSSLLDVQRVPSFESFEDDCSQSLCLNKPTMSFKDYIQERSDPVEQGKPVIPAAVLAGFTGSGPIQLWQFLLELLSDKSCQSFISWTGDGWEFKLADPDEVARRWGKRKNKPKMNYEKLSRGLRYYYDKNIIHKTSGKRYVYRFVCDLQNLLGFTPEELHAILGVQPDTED
To be noted: protein: recombinant; tags: N-terminal GST; dsDNA, one strand shown. In short, it runs like this:
as §1

In assay [14] the target is T9, SPDEF (Homo sapiens, UniProt O95238 1-335).
T9 sequence: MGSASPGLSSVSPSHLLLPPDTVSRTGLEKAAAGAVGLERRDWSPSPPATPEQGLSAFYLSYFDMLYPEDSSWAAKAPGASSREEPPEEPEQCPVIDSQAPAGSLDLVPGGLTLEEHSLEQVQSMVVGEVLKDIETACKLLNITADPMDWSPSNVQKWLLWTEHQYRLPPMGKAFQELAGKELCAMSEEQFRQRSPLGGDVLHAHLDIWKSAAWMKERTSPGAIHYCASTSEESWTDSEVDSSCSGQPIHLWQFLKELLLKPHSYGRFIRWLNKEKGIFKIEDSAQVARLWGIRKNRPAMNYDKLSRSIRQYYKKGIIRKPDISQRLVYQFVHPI
To be noted: protein: recombinant; tags: N-terminal GST; dsDNA, one strand shown. An outline of the steps:
as §1

Assay [15] addresses T10, ETV7 (Homo sapiens, UniProt Q9Y603 1-341).
T10 sequence: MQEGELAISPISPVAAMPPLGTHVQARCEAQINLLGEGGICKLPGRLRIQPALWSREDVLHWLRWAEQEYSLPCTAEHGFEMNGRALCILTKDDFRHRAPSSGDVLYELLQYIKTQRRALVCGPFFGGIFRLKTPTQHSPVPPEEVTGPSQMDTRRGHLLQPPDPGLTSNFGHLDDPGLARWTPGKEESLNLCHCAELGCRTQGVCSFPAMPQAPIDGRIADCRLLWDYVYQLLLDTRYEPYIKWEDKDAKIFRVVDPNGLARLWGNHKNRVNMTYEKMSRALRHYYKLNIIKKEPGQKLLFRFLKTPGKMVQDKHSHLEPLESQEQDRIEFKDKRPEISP
The following applies: protein: recombinant; tags: N-terminal GST; dsDNA, one strand shown. An outline of the steps:
as §1

Assay [16] concerns the target T11, ELF5 (Homo sapiens, UniProt Q9UKW6-2 1-255).
T11 sequence: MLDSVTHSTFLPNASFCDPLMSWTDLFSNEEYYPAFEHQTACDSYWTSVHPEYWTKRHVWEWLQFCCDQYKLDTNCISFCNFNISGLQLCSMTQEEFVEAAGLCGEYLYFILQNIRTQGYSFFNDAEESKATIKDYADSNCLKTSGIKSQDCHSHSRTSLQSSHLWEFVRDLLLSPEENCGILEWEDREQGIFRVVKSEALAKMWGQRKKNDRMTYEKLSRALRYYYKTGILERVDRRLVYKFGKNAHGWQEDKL
To be noted: protein: recombinant; tags: N-terminal GST; dsDNA, one strand shown. An outline of the steps: as §1

In assay [17] the target is T12, ETV3 (Homo sapiens, UniProt P41162-2 1-143).
T12 sequence: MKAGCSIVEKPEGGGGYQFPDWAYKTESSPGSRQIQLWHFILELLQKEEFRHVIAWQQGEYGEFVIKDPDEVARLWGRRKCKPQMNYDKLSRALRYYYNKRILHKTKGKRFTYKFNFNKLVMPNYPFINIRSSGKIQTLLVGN
The following applies: protein: recombinant; tags: N-terminal GST; dsDNA, one strand shown. In short, it runs like this:
as §1

In assay [18] the target is ETV6 (Homo sapiens, UniProt P41212 1-452). The following applies: protein: recombinant; tags: N-terminal GST; dsDNA, one strand shown. An outline of the steps:
as §1

Sequence of CRX (O43186 whole entry): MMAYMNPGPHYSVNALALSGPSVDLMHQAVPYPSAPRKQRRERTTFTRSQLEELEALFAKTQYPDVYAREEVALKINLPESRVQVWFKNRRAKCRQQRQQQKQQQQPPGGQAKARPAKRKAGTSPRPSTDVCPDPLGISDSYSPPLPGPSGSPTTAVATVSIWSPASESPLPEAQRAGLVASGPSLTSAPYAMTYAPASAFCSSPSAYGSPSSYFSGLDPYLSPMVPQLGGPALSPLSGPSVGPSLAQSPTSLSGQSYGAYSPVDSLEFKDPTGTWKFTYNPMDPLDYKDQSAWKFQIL
Sequence of HSF1 (Q00613 whole entry): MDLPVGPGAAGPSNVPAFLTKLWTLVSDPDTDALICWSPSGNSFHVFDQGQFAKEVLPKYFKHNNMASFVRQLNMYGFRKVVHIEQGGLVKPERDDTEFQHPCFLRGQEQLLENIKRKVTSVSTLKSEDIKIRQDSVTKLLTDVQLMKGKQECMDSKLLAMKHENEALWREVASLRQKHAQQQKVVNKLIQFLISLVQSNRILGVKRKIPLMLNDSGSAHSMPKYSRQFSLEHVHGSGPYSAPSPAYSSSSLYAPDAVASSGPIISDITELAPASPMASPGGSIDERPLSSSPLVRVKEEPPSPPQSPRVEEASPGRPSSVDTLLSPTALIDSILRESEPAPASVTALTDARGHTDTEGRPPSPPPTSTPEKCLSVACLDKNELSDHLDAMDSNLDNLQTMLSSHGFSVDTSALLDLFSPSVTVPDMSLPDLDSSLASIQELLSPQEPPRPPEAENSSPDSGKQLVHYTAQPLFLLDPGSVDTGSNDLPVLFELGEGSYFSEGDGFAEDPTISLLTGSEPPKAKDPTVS
Sequence of ETV6 (P41212 whole entry): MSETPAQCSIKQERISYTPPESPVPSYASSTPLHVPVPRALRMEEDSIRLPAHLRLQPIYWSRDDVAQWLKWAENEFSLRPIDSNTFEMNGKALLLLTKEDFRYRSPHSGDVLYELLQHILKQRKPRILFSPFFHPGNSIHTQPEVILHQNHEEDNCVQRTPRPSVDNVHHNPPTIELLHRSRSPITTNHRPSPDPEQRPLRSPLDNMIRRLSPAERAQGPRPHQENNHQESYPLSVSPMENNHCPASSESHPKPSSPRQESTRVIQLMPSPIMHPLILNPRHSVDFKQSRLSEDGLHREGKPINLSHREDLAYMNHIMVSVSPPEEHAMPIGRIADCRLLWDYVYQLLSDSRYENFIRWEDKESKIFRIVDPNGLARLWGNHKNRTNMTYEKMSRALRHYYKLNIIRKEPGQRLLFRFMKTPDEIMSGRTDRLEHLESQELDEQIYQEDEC
Sequence of ETV5 (P41161 whole entry): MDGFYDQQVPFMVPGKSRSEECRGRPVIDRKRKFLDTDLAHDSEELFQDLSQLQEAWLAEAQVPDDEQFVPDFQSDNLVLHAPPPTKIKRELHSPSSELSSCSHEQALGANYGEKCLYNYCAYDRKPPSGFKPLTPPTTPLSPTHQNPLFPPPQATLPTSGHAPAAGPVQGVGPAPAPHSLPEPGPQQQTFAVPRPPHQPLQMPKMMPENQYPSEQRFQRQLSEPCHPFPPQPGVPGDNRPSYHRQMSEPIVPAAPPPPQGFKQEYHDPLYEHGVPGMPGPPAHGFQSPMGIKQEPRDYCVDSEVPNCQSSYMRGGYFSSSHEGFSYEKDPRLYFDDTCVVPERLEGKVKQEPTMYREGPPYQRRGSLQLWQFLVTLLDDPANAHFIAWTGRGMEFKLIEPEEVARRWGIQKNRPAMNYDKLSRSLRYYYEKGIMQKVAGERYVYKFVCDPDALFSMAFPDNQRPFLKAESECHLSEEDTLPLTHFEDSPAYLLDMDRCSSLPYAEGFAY
Sequence of ELF4 (Q99607 whole entry): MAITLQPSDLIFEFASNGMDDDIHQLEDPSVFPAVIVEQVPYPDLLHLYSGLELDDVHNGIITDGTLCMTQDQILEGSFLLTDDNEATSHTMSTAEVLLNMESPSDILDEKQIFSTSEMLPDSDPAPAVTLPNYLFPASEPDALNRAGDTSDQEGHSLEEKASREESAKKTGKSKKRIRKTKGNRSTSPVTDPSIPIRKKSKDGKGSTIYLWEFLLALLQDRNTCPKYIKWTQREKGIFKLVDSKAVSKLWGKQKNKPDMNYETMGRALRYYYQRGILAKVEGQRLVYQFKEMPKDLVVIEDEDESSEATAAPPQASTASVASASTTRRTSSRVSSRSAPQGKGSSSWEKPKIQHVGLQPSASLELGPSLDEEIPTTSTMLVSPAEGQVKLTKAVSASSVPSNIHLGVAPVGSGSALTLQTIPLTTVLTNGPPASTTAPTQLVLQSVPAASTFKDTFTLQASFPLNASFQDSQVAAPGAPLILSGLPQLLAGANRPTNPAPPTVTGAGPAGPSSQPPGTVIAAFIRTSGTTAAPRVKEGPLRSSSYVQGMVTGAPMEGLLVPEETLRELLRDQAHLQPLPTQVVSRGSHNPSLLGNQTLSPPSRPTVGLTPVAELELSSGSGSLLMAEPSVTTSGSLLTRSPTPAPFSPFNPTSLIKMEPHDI
Sequence of ETV1 (P50549 whole entry): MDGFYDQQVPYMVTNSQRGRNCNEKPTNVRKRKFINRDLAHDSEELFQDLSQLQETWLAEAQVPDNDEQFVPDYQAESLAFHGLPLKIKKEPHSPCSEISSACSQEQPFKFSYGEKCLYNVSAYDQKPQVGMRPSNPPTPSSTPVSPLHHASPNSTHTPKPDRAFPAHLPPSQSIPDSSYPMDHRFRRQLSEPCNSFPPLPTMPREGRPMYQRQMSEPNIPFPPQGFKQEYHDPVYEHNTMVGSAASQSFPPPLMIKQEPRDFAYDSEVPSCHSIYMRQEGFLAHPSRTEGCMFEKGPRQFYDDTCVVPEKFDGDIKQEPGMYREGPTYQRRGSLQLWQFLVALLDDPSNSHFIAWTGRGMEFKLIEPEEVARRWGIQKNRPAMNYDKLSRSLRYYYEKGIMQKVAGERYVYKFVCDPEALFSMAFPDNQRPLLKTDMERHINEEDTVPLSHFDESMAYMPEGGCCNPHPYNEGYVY

With TCTTGC, the binding signal in assay [1] is 1.24 fold enrichment (6-mer frequency, TF over GST control); in assay [2] it was 1.39 fold enrichment (6-mer frequency, TF over GST control); in assay [3], 1.2 fold enrichment (6-mer frequency, TF over GST control); in assay [4] it was 1.36 fold enrichment (6-mer frequency, TF over GST control); in assay [5], 1.32 fold enrichment (6-mer frequency, TF over GST control); in [6], 1.3 fold enrichment (6-mer frequency, TF over GST control). In addition, the binding signal in assay [7] is 1.36 fold enrichment (6-mer frequency, TF over GST control); in [8], 1.4 fold enrichment (6-mer frequency, TF over GST control); in assay [9] it was 1.21 fold enrichment (6-mer frequency, TF over GST control); in [10], 1.4 fold enrichment (6-mer frequency, TF over GST control); in assay [11], 1.4 fold enrichment (6-mer frequency, TF over GST control); in assay [12], 1.36 fold enrichment (6-mer frequency, TF over GST control). Also, the binding signal in assay [13] is 1.35 fold enrichment (6-mer frequency, TF over GST control); in [14], 1.33 fold enrichment (6-mer frequency, TF over GST control); in assay [15], 1.38 fold enrichment (6-mer frequency, TF over GST control); in assay [16], 1.34 fold enrichment (6-mer frequency, TF over GST control); in assay [17] it was 1.47 fold enrichment (6-mer frequency, TF over GST control); in assay [18], 1.18 fold enrichment (6-mer frequency, TF over GST control).
